# Assay outcomes as filed in PubChem BioAssay.
# Shown are actives, neighbours in structure and some others; about 0.72% of the full set was active somewhere.
# Neddyl block = blocks human cullin neddylation. P61081+Q13564. calls only at 25 µM. actives 0.58% (n = 360,000). TR-FRET cullin neddylation, biochemical. AID 651699; in the data active = inhibition above about 36%
# PolyA inhibitor = inhibitors of polyadenylation in S. cerevisiae; AID 1875; S. cerevisiae SKY197-pL101 polyadenylation reporter, beta-gal luminescence; efflux-impaired pdr1/pdr3 knockout yeast; score 100 = 6 SD above DMSO; actives 0.02% (n = 300,000); activity score, % at 12 µM;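 active = lowest replicate activity score at least 50, where 100 means six control SD above control mean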;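 also: yeast exposed to compound for 9 h at 30 °C; higher score means more reporter readthrough which indicates perturbed polyadenylation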
# PKA-R2B act = PKA-R2B complex activation; activation, % at 11.4 µM; AID 504700; P22694+P31323; actives 0.079% (n = 340,000); PKA-R2B holoenzyme dissociation, Cy5-IP20 fluorescence polarization; R2B truncated from residue 108, S112A mutant; 0% DMSO only, 100% 113 µM cGMP;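 active = activation above a cutoff set at the mean over all compounds plus 3 SD, cut at about 18% in these data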;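 also: higher means more holoenzyme dissociation and a rise in polarization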
# PKA-R1A act = activators of PKA-R1A complex; activation, % at 11.4 µM; actives 0.083% (n = 340,000); AID 504707; PKA-R1A dissociation, Cy5-IP20 fluorescence polarization; scaled: DMSO 0%, 113 µM cGMP 100%;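 active = percent activation above the mean of all tested compounds plus 3 SD, cut at about 19% in these data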;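 also: higher means more PKAc released from R1A so a rise in polarization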
# Neddyl inh conf = cullin neddylation inhibition, confirmation. shares compounds with Neddyl block. TR-FRET cullin neddylation biochemical assay. calls only at 25 µM. actives 13% (n = 1,800); in the data active = inhibition above about 40%;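 also: neddylation substrate is the cullin 1 ring ligase complex with SKP2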
# * hit, by the source's call; i = inactive; nt = not tested or not shown; + = active, no number.
SMILES,Neddyl block,PolyA inhibitor,PKA-R2B act,PKA-R1A act,Neddyl inh conf
Cc1ccccc1C(=O)OC1CCCN(C)C1 (stereo not given),i,-6.8,0.9,-0.9,nt
O=C1OCC2=C1C(c1ccc(F)cc1)c1cc3c(cc1N2)OCO3 (stereo not given),+,nt,-0.8,1.1,nt
Cc1onc(-c2ccccc2)c1NC(=O)N(CCC#N)Cc1ccccc1,i,0.4,nt,nt,nt
COC(=O)/C=C/c1ccccc1CN1[C@@H](CC(=O)OC)c2ccccc2S1(=O)=O,i,nt,-5.7,-9.0,nt
COc1ccc(OC)c(C(C(=O)NC2CCCCC2)N(C(=O)c2snc(C(N)=O)c2N)c2ccccc2OC)c1 (stereo not given),i,-10.6,5.0,8.6,nt
COC(=O)C1CC(=O)N(c2ccc(C)cc2)C1 (stereo not given),i,9.4,1.6,-6.9,nt
CCCC(=O)Nc1cc(-c2nc3ncccc3o2)ccc1C,nt,6.0,3.5,-1.9,nt
O=C(N=Nc1c(O)[nH]c2ccc(F)cc12)C1COc2ccccc2O1 (stereo not given),i,1.3,13.9,8.3,nt
Cn1c2ccc(F)cc2c2ncn(CCCN(CCO)CCO)c(=O)c21,+,-10.2,-6.5,-12.7,i
CC(=O)Nc1ccc(C(=O)COC(=O)CCN2C(=O)C3CC=CCC3C2=O)cc1 (stereo not given),+,-1.8,6.5,3.2,i
CCOc1cc(/C=N/NC(=O)c2ccc(NC(=O)C3CC3)cc2)ccc1O,i,-5.0,-3.6,-11.5,nt
O=C(N/N=C/c1ccncc1)c1cccs1,i,3.9,0.0,5.7,nt
CC(C)N(C(=O)NC(=O)Nc1ccccn1)S(C)(=O)=O,i,-6.2,3.9,-3.5,nt
COc1cc2cc(CN(CCCN3CCOCC3)C(=O)Nc3ccccc3F)c(=O)[nH]c2cc1OC,+,29.4,-9.9,-8.3,i
CCOc1ccc(Nc2nc3ccccc3n3nnnc23)cc1,+,15.4,1.4,-6.3,nt
CN(C)c1ccc(/C=N/NC(=O)CCCCCNC(=O)c2ccccc2)cc1,+,8.2,-1.0,-7.6,+
CCOc1ccccc1CN1CCN(C2CCSCC2)CC1CCO (stereo not given),i,-13.5,2.4,-3.8,nt
O=C1CCCC2=C1C(c1ccc(O)c(O)c1)Nc1ccc3ccccc3c12 (stereo not given),i,-1.0,-10.6,-6.1,nt
CCN(CC)c1ccc(S(=O)(=O)N2CCOCC2)cc1NC(=O)COC(=O)/C=C/c1ccc(O)c(OC)c1,+,nt,1.5,-2.1,i
COc1ccc(C(=O)NC2CC3CCCC(C2)N3Cc2ccccc2)c(OC)c1 (stereo not given),+,0.8,-5.5,13.3,i
O=C(NCc1ccccc1)N(Cc1cc2cc3c(cc2[nH]c1=O)OCO3)CC1CCCO1 (stereo not given),+,-3.5,-8.5,-7.5,i
Cc1ccccc1CCNC(=O)c1cc(C2CC2)nc2c1cnn2C(C)C,nt,nt,8.0,-2.7,nt
COc1cccc(/C=C/C(=O)OCC(=O)N2CCN(S(=O)(=O)c3ccc(Cl)cc3)CC2)c1,+,-9.0,5.3,8.9,i
O=C(CSc1nncn1-c1cccnc1)N(c1ccccc1)c1ccccc1,i,-9.0,-5.9,-2.8,nt
CCOC(=O)C1=NN(c2ccc(C)cc2)CC1C(=O)OC (stereo not given),+,14.9,-5.2,-6.3,i
CC(=O)c1ccc(NS(=O)(=O)c2ccc3c(c2)CCC(=O)N3)cc1,i,nt,1.2,1.1,nt
